According to paper PMC5540273 (PLoS ONE, 2017):

What was measured:
Settings in all cases: concentration: 1 μM, replicates: in singlicate; n = 1
[1] = tested on: T1, BIKE
T1 construct: gene BMP2K

[2] = tested on: BLK
[3] = tested on: BMPR1A
[4] = tested on: BMPR1B
[5] = tested on: BMPR2
[6] = tested on: BMX
[7] = tested on: BRAF
[8] = tested on: T2, BRK
T2 construct: gene PTK6

[9] = tested on: BRSK1
[10] = tested on: BRSK2
[11] = tested on: BTK
[12] = tested on: BUB1
[13] = tested on: CAMK1B
[14] = tested on: CAMK1D
[15] = tested on: CAMK1G
[16] = tested on: CAMK1
[17] = tested on: CAMK2A
[18] = tested on: CAMK2B
[19] = tested on: CAMK2D
[20] = tested on: CAMK2G
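Note: KINOMEscan kinase panel screen.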

Row | Structure (SMILES) | %Inh [1] [%] | %Inh [2] [%] | %Inh [3] [%] | %Inh [4] [%] | %Inh [5] [%] | %Inh [6] [%] | %Inh [7] [%] | %Inh [8] [%] | %Inh [9] [%] | %Inh [10] [%] | %Inh [11] [%] | %Inh [12] [%] | %Inh [13] [%] | %Inh [14] [%] | %Inh [15] [%] | %Inh [16] [%] | %Inh [17] [%] | %Inh [18] [%] | %Inh [19] [%] | %Inh [20] [%]
1 | COc1ccc(Nc2nccc(N3CCC(NC(=O)c4cc5ccccc5s4)C3)n2)cc1 (stereo not drawn) [GSK1379738] | 13 | 0 | 0 | 0 | 11 | 0 | 0 | 0 | 0 | 0 | 0 | 49 | 0 | 5 | 67 | 17 | 0 | 0 | 59 | 11
2 | Fc1ccc(-c2nn3cccc(F)c3c2-c2ccncc2)cc1 [GW475620] | 34 | 20 | 24 | 0 | 0 | 8 | 29 | 11 | 0 | 0 | 0 | 53 | 39 | 10 | 40 | 6 | 0 | 0 | 6 | 14
3 | O=c1cc(N2CCOCC2)nc2n(Cc3ccccc3F)ccn12 [GSK2297428] | 0 | 21 | 0 | 0 | 0 | 13 | 0 | 36 | 0 | 100 | 0 | 0 | 0 | 16 | 5 | 15 | 0 | 0 | 7 | 15
4 | Cc1ccc(NC(=O)Nc2ccccc2F)cc1-c1ccc(C(=O)Nc2ccncc2)cc1 [GSK1398477] | 28 | 51 | 7 | 0 | 0 | 29 | 20 | 34 | 15 | 13 | 0 | 0 | 59 | 33 | 16 | 29 | 0 | 0 | 14 | 37
5 | Cc1ccccc1-c1cc(-c2c[nH]nc2-c2ccccn2)ccn1 [GW680061] | 2 | 32 | 0 | 0 | 7 | 1 | 6 | 18 | 0 | 0 | 3 | 35 | 0 | 16 | 0 | 9 | 0 | 0 | 0 | 11
6 | Cn1cncc1C(=O)NC1CCN(c2ccnc(Nc3ccc(F)cc3)n2)C1 (stereo not drawn) [GSK1379717] | 7 | 0 | 5 | 0 | 6 | 0 | 0 | 0 | 1 | 0 | 0 | 32 | 0 | 22 | 12 | 16 | 0 | 0 | 24 | 32
7 | Nc1ncnc2occ(-c3ccc4c(c3)CCN4C(=O)Cc3cc(F)ccc3F)c12 [GSK2645446] | 17 | 14 | 0 | 0 | 8 | 12 | 4 | 8 | 12 | 0 | 0 | 0 | 0 | 8 | 9 | 6 | 0 | 0 | 14 | 20
8 | CC[C@@H]1CO[C@H](C(=O)Nc2ccccc2)CN1c1cc(-c2ccc3c(N)n[nH]c3c2)nc(NC)n1 [GSK2376236] | 15 | 0 | 0 | 0 | 0 | 41 | 0 | 7 | 0 | 1 | 0 | 0 | 29 | 19 | 13 | 7 | 0 | 0 | 21 | 6
9 | COc1ccc(CSc2nnc(-c3ccc4ncsc4c3)o2)cc1C(F)(F)F | 0 | 0 | 17 | 0 | 0 | 0 | 0 | 0 | 0 | 0 | 0 | 0 | 0 | 23 | 2 | 1 | 0 | 0 | 0 | 0
10 | CC(=O)c1cccc(NC(=O)NC2CCN(c3ccnc(Nc4ccc(F)cc4)n3)C2)c1 (stereo not drawn) [GSK1379710] | 25 | 0 | 0 | 0 | 10 | 16 | 0 | 4 | 6 | 0 | 0 | 33 | 39 | 16 | 7 | 20 | 0 | 0 | 4 | 32
11 | Cc1cnc(N)c(/C=C/c2cncc(C(=O)NCCc3ccc(Cl)cc3Cl)c2)c1.Cl [GSK190937] | 23 | 3 | 0 | 0 | 0 | 19 | 1 | 7 | 0 | 0 | 1 | 9 | 0 | 10 | 7 | 12 | 0 | 0 | 6 | 27
12 | COC(=O)C(NC(=O)NC1CCN(c2ccnc(Nc3ccc(F)cc3)n2)C1)c1ccccc1 (stereo not drawn) [GSK1379712] | 8 | 0 | 0 | 0 | 17 | 3 | 9 | 2 | 12 | 0 | 18 | 37 | 35 | 5 | 0 | 9 | 0 | 0 | 11 | 19
13 | CNc1nc(-c2ccc3c(N)n[nH]c3c2)cc(N2C[C@@H](C(=O)NC3CCCCC3)OC[C@H]2C)n1 [GSK2375584] | 24 | 0 | 0 | 0 | 0 | 23 | 0 | 14 | 14 | 19 | 7 | 36 | 0 | 20 | 0 | 19 | 0 | 0 | 15 | 34
14 | Cc1ccc(-c2nc(Nc3ccncc3)c3ccccc3n2)s1 [GSK189015] | 37 | 29 | 0 | 0 | 0 | 23 | 6 | 4 | 20 | 0 | 0 | 34 | 27 | 12 | 2 | 15 | 0 | 0 | 12 | 24
15 | CN1c2ccc(-c3ccc(C(N)=O)cc3)cc2-c2[nH]ncc2S1(=O)=O | 9 | 6 | 0 | 0 | 0 | 0 | 0 | 0 | 0 | 6 | 0 | 0 | 32 | 10 | 0 | 27 | 11 | 7 | 18 | 2
16 | Cc1ccc(NC(=O)Nc2ccccc2)cc1-c1ccc(C(=O)Nc2ccncc2)cc1 [GSK1398471] | 20 | 33 | 0 | 0 | 0 | 18 | 32 | 15 | 9 | 2 | 0 | 0 | 13 | 20 | 0 | 15 | 0 | 0 | 0 | 9
17 | COc1nccc(-c2c(-c3ccc(F)cc3)ncn2CCCN2CCOCC2)n1 [SB-282852] | 0 | 0 | 0 | 0 | 25 | 0 | 20 | 0 | 0 | 0 | 33 | 0 | 29 | 0 | 0 | 0 | 0 | 0 | 0 | 0
18 | COc1cccc(CNC(=O)NC2CCN(c3ccnc(Nc4ccc(F)cc4)n3)C2)c1 (stereo not drawn) [GSK1379723] | 19 | 0 | 0 | 0 | 3 | 7 | 10 | 17 | 0 | 0 | 0 | 27 | 23 | 14 | 0 | 14 | 0 | 0 | 0 | 82
19 | c1ccc(-c2ccnc3[nH]ccc23)cc1 [SB-693578] | 0 | 4 | 1 | 0 | 47 | 0 | 4 | 14 | 0 | 100 | 0 | 58 | 11 | 9 | 15 | 14 | 0 | 15 | 31 | 21
20 | O=C(Nc1n[nH]c2nc(-c3ccco3)c(Br)cc12)C1CCN(Cc2ccccc2)C1.O=C(O)[C@H](O)[C@@H](O)C(=O)O (stereo not drawn) [SB-742034] | 0 | 0 | 32 | 10 | 16 | 0 | 0 | 9 | 18 | 37 | 0 | 0 | 0 | 22 | 10 | 29 | 30 | 20 | 7 | 17
21 | Cc1ccc(NC(=O)c2ccc(Cl)cc2)cc1-c1ccc(C(=O)Nc2ccncc2)cc1 [GSK1398467] | 13 | 1 | 0 | 0 | 0 | 8 | 0 | 0 | 0 | 18 | 0 | 47 | 4 | 0 | 9 | 4 | 100 | 86 | 10 | 12
